“And” between values parts separate entries of the source, which are not always exact repeats. Equal entries are not always repeated. Compounds without any hit were thinned out: in the full panel of roughly 83,000, 20% have a hit.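 Step 1: grow cells in 96-well plates. Step 2: add test compound at a single concentration. Step 3: incubate 48 h. Step 4: record percent growth.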 Values without a mark were called inactive. The source made the active and inactive calls. Rule for the calls: active = growth percent below 10; inactive = the rest.
These compounds were tested on MDA-MB-468 breast (assay: NCI-60 one-dose screen, 48 h (100 = growth as untreated, 0 = no growth, -100 = all killed)). Conditions: 10 µM unless noted.
Compound `CCS(=O)(=O)OCCO[C@H]1Cc2cc3ccc(=O)oc3cc2OC1(C)C` has a growth of 97.9%.
`CCOc1ncc([N+](=O)[O-])c(OCC)n1` gave a growth of 115%.
In the case of `COc1cc(C2c3cc4c(cc3C(O)C(CO)C2CO)OCO4)cc(OC)c1OC` (centres undefined), the growth is reported as -17.7% (active).
With `CC1=NN(c2cccc(Cl)c2)C(=O)/C1=C\c1cn(CC(O)CN2CCCCC2)c2ccccc12` (centres undefined) the growth was 23.7%.
`COc1cccc(Cc2nn3cc(-c4ccccc4)nc3s2)c1` gave a growth of 92.1%.
With `CC(=O)Oc1cc(C(C)C)c(OCCN(C)C)cc1C` the growth was 110% and 104%.
`N/C(=N\C(N)=N\c1nc2ccccc2s1)c1ccc(Cl)cc1` was tested, and the growth was 94.6%.
In the case of `CN(C)C(=O)SC1=C(c2c(Cl)cccc2Cl)C(=O)c2ccccc21`, the growth is reported as -86.5% (active).
`COc1cc(-c2nc3sccn3c2-c2ccnc(NCCNS(=O)(=O)c3ccccc3)n2)ccc1F` was tested, and the growth was 40.2%.
`CC1=C2[C@@H](CC1)[C@]1(C)O[C@@](C3CC3)(C[C@H]1OC(=O)CO)[C@H]2OC(=O)/C=C/c1ccccc1` showed a growth of 83%.
`O=C(N/N=C/c1ccccc1O)c1ccccc1Nc1ccnc(C(F)(F)F)c1` was tested, and the growth was -18.4% (active).
In the case of `CCN(CC)CCCNc1cc(OC)cc2cccnc12`, the growth is reported as 59%.
`N#Cc1nn(-c2cc(=O)[nH]c3ccc(Br)cc23)c(N)c1C#N` showed a growth of 106%.
With `CN(C)CCNC(=O)c1ccc(-c2nc3ccc4[nH]ncc4c3c3c2COCC3)cc1` the growth was -54.5% (active).
`OCCNc1nc(NCCO)nc(Nc2ccc(C3=NN(c4ccc(Cl)cc4)C(c4ccc(Cl)cc4)C3)cc2)n1` (centres undefined) showed a growth of 85.7%.
For `COC(=O)/C=C/C(=O)c1cc(C)cc(C)c1O`, the growth was 110%.
Compound `COc1cc2c(cc1OC)-c1c(oc3c4c(ccc3c1=O)OC(C)(C)C=C4)CO2` has a growth of 19.2%.
In the case of `Cc1nn(-c2ccc(Cl)cc2)c2ncnc(N/N=C/c3ccccc3O)c12`, the growth is reported as -30.8% (active) and -12.1% (active).
In the case of `c1ccc(-c2oc(-c3ccccc3)c(CN3CCCCC3)c2CN2CCCCC2)cc1`, the growth is reported as -35.9% (active).
`N#Cc1c(-c2ccc(C(F)(F)F)cc2)cc(NCC2CCS(=O)(=O)CC2)n2c1nc1ccccc12` showed a growth of 78.1%.
For `Cc1cc(NS(=O)(=O)c2ccc(-c3cnc(C4CC4)o3)cc2)ccc1I`, the growth was 3.98% (active).
`CC(=O)c1cc2c(N)c(C(=O)Nc3cccc(Cl)c3)sc2nc1C` showed a growth of 45.3%.
For `Cc1cccc(N2CCN(CC(O)COc3ccc(Cl)cc3)CC2)c1` (centres undefined), the growth was 107%.
`COc1ccc([C@@H]2[C@@H](O)C(=O)N2c2cc(OC)c(OC)c(OC)c2)cc1` was tested, and the growth was 2.98% (active).
`O=C(Nc1ccc2c(c1)-c1ccccc1C2)C1CC(=O)N(c2ccc3c(c2)OCO3)C1` (centres undefined) gave a growth of 52.7% [50 µM].
In the case of `CCOC(=O)c1sc(NCC(=O)Nc2cccc([N+](=O)[O-])c2)c(C(=O)OCC)c1C`, the growth is reported as -47.4% (active).
With `NS(=O)(=O)c1ccc(-n2nc(C(=O)N/N=C\c3ccc(F)cc3)cc2-c2ccc(Cl)cc2)cc1` the growth was 112%.
In the case of `COc1ccc(CCNc2nc3c(c(=O)n(Cc4ccc(Br)cc4)c(=O)n3C)n2C)cc1OC`, the growth is reported as 109%.
Work on `Cn1cc(CNc2nc3ccc(OC/C(=C/F)CN)cc3o2)ccc1=O` yielded a growth of 107%.
Compound `Nc1nc(N)c2c(n1)NC(c1ccc(Cl)cc1)CC(c1cccc(Nc3ccncc3)c1)=N2` (centres undefined) has a growth of 57.4%.
`COc1ccc(-c2cnc(N)nc2-c2ccc(OC)cc2O)cc1` showed a growth of 92.5%.
Compound `O=C(O)c1nn(-c2ccc(Cl)cc2)nc1N1CCCC1` has a growth of 86%.
Compound `O=C(CCCCC(=O)Oc1c(Cl)cc(Cl)cc1[N+](=O)[O-])Oc1c(Cl)cc(Cl)cc1[N+](=O)[O-]` has a growth of 113%.
With `C#C[C@@]1(O)[C@@H](CO)O[C@@H](n2cnc3c(-c4ccccc4)ncnc32)[C@@H]1O` the growth was 111%.
Compound `CCCCCN(CCCCC)CCCCCCCCN1CCCc2ccccc21` has a growth of 99.9%.
In the case of `Nc1nc(N)c2c(n1)NC(c1ccc(Cl)cc1)C1CCc3ccccc3C1=N2` (centres undefined), the growth is reported as 18.6%.
`Cc1ccc(NC(=O)C2CCC(CN3CCN(C)CC3)CC2)cc1Nc1nccc(-c2cccnc2)n1` (centres undefined) gave a growth of 94.8%.
With `O=C(Nc1nc2ccc(C(=O)N3CCN(c4ccc(Cl)c(Cl)c4)CC3)cc2s1)c1ccc(NCCc2ccccc2)c([N+](=O)[O-])c1` the growth was 88.6%.
Work on `COc1cc(C(=O)/C(C)=C/c2c[nH]c3ccccc23)cc(OC)c1OC` yielded a growth of 11.4%.

From PubChem BioAssay (NCI)
